Experimental data from PubChem BioAssay AID1508600 (Functional Genomics Laboratory (NCATS/FGL), 2020).
Out of some 53,000 sequences screened, about 3,700 (7%) were called active. This is one part of a sample in which actives are shown more often than they occur.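 How the source made its calls: active means gene knockdowns whose robust z-score for IL-1 alpha signal is at least 2 or at most -2, so actives lie on both sides; inactive means the rest.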

test: Components of the Cytosolic LPS Sensing Pathway: Gene Identification via Genome-wide siRNA Screen; conditions: RAW264.7 macrophages, IL-1a HTRF, actives lie on both sides, screened at 100 nM (by protocol), cells primed 5 h with Pam3CSK4 first;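 further: robust z of the log signal after scaling to non-targeting control siRNA wells of the plate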
In short: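 Knockdown: 100 nM siRNA, 48h, RAW264.7. Stimulation: Pam3CSK4 5 h, then LipidA via TransIT-TKO 24 h. Output: supernatant IL-1a HTRF, negative-control-normalized, log robust z-score; viability by CellTiter-Glo.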

z-score, active:
GGCUGUGCAAGAUGUUCUATT against Gpr27 3.29
CCAAUUCACUUAGGAGCUGTT against Psma4 -2.1
GGCUGCUGUUAACAAGCUGTT against Wdr13 -2.41
GGGAGUGCCUGGGUUUGUATT against Dusp28 3.19
GGCACAGAGAUUGAAGAUCTT against Sry 2.04
GGCCCAAGGAAUAAUCAAGTT against Satb2 2.48
GGAUUCAGGAACACGGAGATT against D17H6S53E 2.29
GGAGUUUUGGGUGAUGAUATT against Olfr974 -2.41
GCACAACAUACCCUGUGGUTT against Syn1 -2.72
GGAACGUGUUCAAAAGAGUTT against Sos1 2.22
GGCACCCGAGUAGGUCAAATT against Carhsp1 6.02
GCUUAUGUCGAAUGAUAGCTT against Id2 -4.22
GCAUCCUCUCACUCUCAAUTT against Grin2a 2.37
GGUUUGUCAGGUUCUAAAATT against Atf1 2.34
GCCAUAUCAACUAGUGCAGTT against Siglech 2.36
GGAUGUGGAGCAAGUGAAGTT against Stx1b -2.05
CAAACUGGGUCCCAAUGAATT against Ndufa4 2.7
UUCACUGUAAGAAUUGUCUTT against Vmn1r93 -2.11
GGAAAAACUACCAAGAGGATT against Pigp 2.32

z-score, inactive:
GAGAAACUAUGGCUGAAAATT against Klk1 0.439
GGGUACAGUCCGAUACAGUTT against Nploc4 -1.79
GGAUCUUUCUUUUCUCUCUTT against Rab6b 0.32
GGUCUCUCAUUACCACAUUTT against Olfr69 1.75
GGCGACAAAAAGGCUAAGCTT against Khnyn 0.437
GGAUUCAAUUUUUUGCCAUTT against Pbdc1 -1.74
GGGAAUGUCUGAAAGUCCCTT against Klhdc10 0.66
GGGAAACUCUGUCCAAUUGTT against Eif2d 0.402
GGUCCAGACAUUUGGAUACTT against Cav2 0.428
CCAAAACGUGCAACACAAUTT against Cops6 0.37
GGACCAAGGGUUCAUAGCATT against Wdr35 -0.137
GCCAUGGCAUAAAAACUGGTT against P2rx6 -0.329
GCCUAAGAAAUUAGUGAAUTT against Rflna 0.204
CCUGGACAAGCUAUACCUUTT against Cdc45 0.952
GGUCAGAAGGUGUGUUAUATT against Rad52 0.338
GGGAAAUCAGAUAAAGCCCTT against Myl12a 0.874
GUGCUCUAUGUCUUCACUGTT against Ltb4r2 -1
GGUUGUUGAAAAGUCUUUATT against Rasa2 -0.102
GCCAUUGCUUUAUAAGGUUTT against Olfr901 -1.24
GGACAGUUCUAAAAUUCCCTT against Olfr780 -1.73
GGAAGCAUGUGAGAGAAAATT against C130026I21Rik -1.03
GGUGAAGAGUUCAAACAUCTT against Atp9a 1.29
GCGACUAGUAGUGCAUGAATT against Wdr13 -0.434
GGGAAGUUCAGUUCAAUACTT against Hps4 1.11
CGACCUUCAAGGCAAUAUUTT against Anapc2 -0.573
GGCCUGGUGCUACUUCUCATT against Fam160a2 -0.0704
GCAUUACACUUAACUGACGTT against Zfp652 -1.28
GGAAUCUUCCAGAACUAAATT against Rufy1 0.912
GCAUUCAGAAAUUGAGGGUTT against Sin3b -0.0974
GGGCCAUUGUCAAGGUGAUTT against Olfr632 -0.408
GGUGAAAUCCUGAUGUUUUTT against Vps33b 0.301
GGAAAUGAUACAUUUGUGATT against Mre11a -0.256
CGAAGAGAUCUCACUAUAATT against Trnt1 1.21
AUUCGGGAAAAUUUUAGACTT against Rbfox3 -0.171
GCUGGUGUGUAACAUCAAUTT against Fut8 0.246
GGGCUAUGUUCGAAGUAAATT against Kbtbd3 -0.848
GGAAGUGGAAGUUCUGAAGTT against Tsc22d1 -0.886
GCCUCAAUUCCUCUACGCUTT against Sytl1 -1.34
GGAGGGAAGAAACAAUCUATT against Rnf40 0.497
GGUACGAAGUCAAAGUGAATT against Dnmt3l 0.0494
GCUUAAUCCUUAGUCAGCATT against F2rl2 -0.591
GCACGAGGAUGUGAUAUUCTT against Txndc2 -0.65
GGUUACUAGAUGUAUUUUGTT against Ppp3cb -0.785
GGUCUUCUUCUUCAAAGCUTT against Mrpl46 -1.27
CGGAUACAGGUUCGGGUAATT against Nemp1 1.06
CGUGAUGCUGUAAAUAGUUTT against AI606181 -0.485
GGAUUCUUUGGUCUAUUUCTT against Pudp -0.308
CGAUAAUGAAAGUGACCAUTT against Uri1 -0.0814
CCCUCACUAUAACACUAUUTT against Six5 -0.418
CCAAAUGACAGCUAUGGCCTT against Gtf2ird2 -0.312
GCGAUAUGAAUAUCAUCUUTT against Fbxo22 -0.0727
CCCGGUAUUAAAUUUAAUGTT against Aox4 0.807
GGUUCAAAUGUUGCAUAGUTT against Klrc2 0.597
GGAGCACAGUUUUGGUGCUTT against Olfr576 1.82
CUUAGCUACUUCAAGGUCATT against Spink8 0.628
GCACAUCACAAGAAUUACUTT against Lhfpl1 -0.0486
CGGAUGCGACAAAAAUCACTT against Il4 1.77
CCAUCAGUUUCAUUAUUGGTT against Fpr-rs6 -0.605
GGCAUCUCCUCGAAUUUAUTT against Theg -0.737
GGAAAAUCACAAUCACUUGTT against Ccdc43 -0.669
GGCCAUCACUAUUAGCCUCTT against Vmn1r70 -0.214
GGCCCAGAACAGAAAACUCTT against Clec1a -0.582
GGCCAAGAAGAGAAAAACATT against Ccne2 -1.54
GGAACAGUCGGCCAUUUAATT against Tmem98 -0.553
GGCUAUCUCGUAUUCUGAUTT against Olfr985 -1.62
GAUGAAGAAGAGCAGGCUCTT against Gm5168 1.18
UAGUGAGCAAGGAAUUGGATT against Gm20815 -0.238
GGACCUAUCAACUGAGUUUTT against Hrc 1.06
GGAGAGAGGAUAAGUCACATT against Jsrp1 -1.44
GGAUUCACACAGAGGUAAATT against Zfp169 -0.215
GGUUACUCCUUUUUAUGUATT against Bex1 -1.1
GGACAGCUCUCAGAAUUCUTT against Ctse -1.13
CCGGAGUCAGUAUCCAGAATT against Ndufaf4 -0.282
GGUUAGUAGUCUUCUUAUCTT against Olfr1173 0.291
GGUAGUGAUCCUCAAAAAATT against Myc 1.84
GGUCUCACUGAAAAUGAAATT against Ces1g -0.656
GCAAUCGACCGCAUCCUAATT against Gm4827 -1.32
GGAUUCUAGGAGAGAAUCATT against Cplx3 0.897
GCUGGAUACUAAUUGCUUATT against Parva 1.27
GCACCCAUAUCAACGAGGUTT against Olfr924 0.484
GGAAGACUCACGGCUCAAATT against Ccdc124 -1.48
GGAAGCUUCAAGCCAUGGUTT against Creb3 -0.919
GGAAGAAACGGAGACUCAATT against Dpf1 0.052
GCUCCUUGGGCGAUUUCAGTT against Aggf1 0.265
GCAGGUCCUGACCUAUGUGTT against Cyp27b1 -0.556
GCCAACCUGAAACCAUCUATT against Ptprg 0.0567
GCACAUACAGCUUAACAAATT against Nktr 1.27
GCACCUGAGCUUUCGAAUATT against Fam3a -0.373
